# According to article PMC7862700, “An all-to-all approach to the identification of sequence-specific readers for epigenetic DNA modifications on cytosine”:
# Columns and labels:
# Assay in all cases: DAPPL (digital affinity profiling via proximity ligation, sequencing); 10 mM Tris-HCl pH 7.5, 50 mM NaCl, 1 mM DTT, 4% glycerol, room temperature, 30 min; GST-TFs on glutathione beads, 16-mer random dsDNA library, 0.1% formaldehyde crosslink after washing; high values mean tight binding
# [1] = target: T1, FLI1 (Homo sapiens, UniProt Q01543 1-452); details: protein: recombinant; tags: N-terminal GST; dsDNA, one strand shown
# T1 sequence: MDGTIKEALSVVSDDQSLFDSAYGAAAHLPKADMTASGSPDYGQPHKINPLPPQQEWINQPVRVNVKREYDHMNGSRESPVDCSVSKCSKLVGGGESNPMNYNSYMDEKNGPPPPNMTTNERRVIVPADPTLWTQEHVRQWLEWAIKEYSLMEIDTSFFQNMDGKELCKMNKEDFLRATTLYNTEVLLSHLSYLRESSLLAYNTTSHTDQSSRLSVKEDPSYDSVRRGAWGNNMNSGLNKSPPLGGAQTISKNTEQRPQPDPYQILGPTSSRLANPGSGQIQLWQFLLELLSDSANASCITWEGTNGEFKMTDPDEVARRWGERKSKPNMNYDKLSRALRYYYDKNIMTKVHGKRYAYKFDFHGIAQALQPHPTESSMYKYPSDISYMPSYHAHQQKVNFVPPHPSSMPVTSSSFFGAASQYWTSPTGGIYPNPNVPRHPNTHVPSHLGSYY
# In short: (§1)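 Sequencing on an Illumina NextSeq500 followed washing, crosslinking with 0.1% formaldehyde, proximity ligation (BsaI/T4 ligase, 1 h, 37 °C) and PCR amplification of pools that had been incubated for 30 min at room temperature with 200 nmole of a random double-stranded 16-mer DNA library in Tris/NaCl/DTT/glycerol buffer. Each pool held DNA-barcoded human transcription factors, expressed in yeast as GST fusions and captured on glutathione beads, plus a tag-only sample. Binding signal is a hexamer's read frequency for a factor divided by its frequency in the tag-only sample.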
# [2] = target: T2, ELK1 (Homo sapiens, UniProt P19419 1-428); details: protein: recombinant; tags: N-terminal GST; dsDNA, one strand shown
# T2 sequence: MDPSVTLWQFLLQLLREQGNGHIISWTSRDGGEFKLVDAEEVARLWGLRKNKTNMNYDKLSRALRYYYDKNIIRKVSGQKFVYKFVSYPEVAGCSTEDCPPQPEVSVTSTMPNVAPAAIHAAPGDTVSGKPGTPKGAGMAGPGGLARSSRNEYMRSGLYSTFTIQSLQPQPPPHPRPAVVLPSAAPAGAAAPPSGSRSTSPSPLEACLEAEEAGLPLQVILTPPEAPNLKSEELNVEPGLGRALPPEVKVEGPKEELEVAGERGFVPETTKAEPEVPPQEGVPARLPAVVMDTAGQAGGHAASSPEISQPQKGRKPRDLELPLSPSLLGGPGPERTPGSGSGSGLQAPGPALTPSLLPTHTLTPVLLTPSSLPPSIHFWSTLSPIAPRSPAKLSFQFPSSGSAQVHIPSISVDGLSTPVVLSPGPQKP
# In short: as §1
# [3] = target: T3, GABPA (Homo sapiens, UniProt Q06546 1-454); details: protein: recombinant; tags: N-terminal GST; dsDNA, one strand shown
# T3 sequence: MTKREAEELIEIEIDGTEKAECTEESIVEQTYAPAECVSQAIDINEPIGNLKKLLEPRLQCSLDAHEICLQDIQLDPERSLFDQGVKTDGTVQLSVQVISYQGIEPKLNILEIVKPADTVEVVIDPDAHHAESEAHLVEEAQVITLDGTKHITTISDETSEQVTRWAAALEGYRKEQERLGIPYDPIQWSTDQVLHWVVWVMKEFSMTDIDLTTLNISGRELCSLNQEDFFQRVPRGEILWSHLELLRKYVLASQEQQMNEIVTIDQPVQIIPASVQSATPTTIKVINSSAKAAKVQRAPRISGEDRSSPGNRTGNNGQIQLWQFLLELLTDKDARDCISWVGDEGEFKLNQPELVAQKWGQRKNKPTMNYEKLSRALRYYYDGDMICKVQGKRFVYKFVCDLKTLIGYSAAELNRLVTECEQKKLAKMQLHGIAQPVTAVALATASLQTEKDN
# In short: as §1
# [4] = target: T4, ERG (Homo sapiens, UniProt P11308 1-479); details: protein: recombinant; tags: N-terminal GST; dsDNA, one strand shown
# T4 sequence: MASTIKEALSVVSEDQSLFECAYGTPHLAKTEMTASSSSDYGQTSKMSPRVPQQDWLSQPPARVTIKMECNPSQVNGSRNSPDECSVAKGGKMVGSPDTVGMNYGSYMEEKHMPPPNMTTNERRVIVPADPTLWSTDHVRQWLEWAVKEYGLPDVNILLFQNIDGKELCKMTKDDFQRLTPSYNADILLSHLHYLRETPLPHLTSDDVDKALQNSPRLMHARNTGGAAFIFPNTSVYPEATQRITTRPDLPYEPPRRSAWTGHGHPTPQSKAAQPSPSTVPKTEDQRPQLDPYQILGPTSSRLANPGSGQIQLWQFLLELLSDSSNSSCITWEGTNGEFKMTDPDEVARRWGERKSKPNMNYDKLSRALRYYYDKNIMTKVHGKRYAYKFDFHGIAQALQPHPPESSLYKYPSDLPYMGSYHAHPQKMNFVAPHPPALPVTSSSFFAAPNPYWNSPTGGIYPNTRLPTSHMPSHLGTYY
# In short: as §1
# [5] = target: ELF1 (Homo sapiens, UniProt P32519 1-619); details: protein: recombinant; tags: N-terminal GST; dsDNA, one strand shown
# In short: as §1
# [6] = target: T5, EHF (Homo sapiens, UniProt Q9NZC4 1-300); details: protein: recombinant; tags: N-terminal GST; dsDNA, one strand shown
# T5 sequence: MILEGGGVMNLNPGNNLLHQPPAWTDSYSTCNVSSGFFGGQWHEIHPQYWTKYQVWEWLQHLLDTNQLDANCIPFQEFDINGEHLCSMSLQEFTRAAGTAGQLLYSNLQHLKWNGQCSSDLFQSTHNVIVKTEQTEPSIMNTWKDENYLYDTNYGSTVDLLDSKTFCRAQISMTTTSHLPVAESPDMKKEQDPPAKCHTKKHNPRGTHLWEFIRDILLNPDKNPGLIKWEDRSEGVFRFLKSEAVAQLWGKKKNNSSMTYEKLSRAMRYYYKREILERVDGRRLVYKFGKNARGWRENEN
# In short: as §1
# [7] = target: SPI1 (Homo sapiens, UniProt P17947 1-270); details: protein: recombinant; tags: N-terminal GST; dsDNA, one strand shown
# In short: as §1
# [8] = target: SPIB (Homo sapiens, UniProt Q01892 1-262); details: protein: recombinant; tags: N-terminal GST; dsDNA, one strand shown
# In short: as §1
# [9] = target: T6, ELK3 (Homo sapiens, UniProt P41970 1-407); details: protein: recombinant; tags: N-terminal GST; dsDNA, one strand shown
# T6 sequence: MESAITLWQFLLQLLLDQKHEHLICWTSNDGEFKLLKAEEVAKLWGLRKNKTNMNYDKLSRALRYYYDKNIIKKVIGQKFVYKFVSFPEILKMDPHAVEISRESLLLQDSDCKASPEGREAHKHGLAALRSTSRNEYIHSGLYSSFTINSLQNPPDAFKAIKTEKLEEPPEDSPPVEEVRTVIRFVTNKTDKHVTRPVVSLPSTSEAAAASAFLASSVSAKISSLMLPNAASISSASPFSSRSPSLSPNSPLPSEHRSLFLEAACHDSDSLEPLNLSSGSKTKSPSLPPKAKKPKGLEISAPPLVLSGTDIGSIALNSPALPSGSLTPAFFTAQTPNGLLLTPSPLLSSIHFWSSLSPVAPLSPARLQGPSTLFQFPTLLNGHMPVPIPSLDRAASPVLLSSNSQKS
# In short: as §1
# [10] = target: T7, FEV (Homo sapiens, UniProt Q99581 1-238); details: protein: recombinant; tags: N-terminal GST; dsDNA, one strand shown
# T7 sequence: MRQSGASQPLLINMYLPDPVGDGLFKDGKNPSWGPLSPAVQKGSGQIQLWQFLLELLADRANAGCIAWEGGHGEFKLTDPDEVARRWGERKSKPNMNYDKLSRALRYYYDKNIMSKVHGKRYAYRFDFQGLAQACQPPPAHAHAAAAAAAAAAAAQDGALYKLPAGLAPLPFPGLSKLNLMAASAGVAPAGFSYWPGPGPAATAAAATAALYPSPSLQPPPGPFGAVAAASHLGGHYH
# In short: as §1
# [11] = target: ETV5 (Homo sapiens, UniProt P41161 1-510); details: protein: recombinant; tags: N-terminal GST; dsDNA, one strand shown
# In short: as §1
# [12] = target: HSF1 (Homo sapiens, UniProt Q00613 1-529); details: protein: recombinant; tags: N-terminal GST; chain copies: 3; dsDNA, one strand shown
# In short: as §1
# [13] = target: T8, SPIC (Homo sapiens, UniProt Q8N5J4 1-248); details: protein: recombinant; tags: N-terminal GST; dsDNA, one strand shown
# T8 sequence: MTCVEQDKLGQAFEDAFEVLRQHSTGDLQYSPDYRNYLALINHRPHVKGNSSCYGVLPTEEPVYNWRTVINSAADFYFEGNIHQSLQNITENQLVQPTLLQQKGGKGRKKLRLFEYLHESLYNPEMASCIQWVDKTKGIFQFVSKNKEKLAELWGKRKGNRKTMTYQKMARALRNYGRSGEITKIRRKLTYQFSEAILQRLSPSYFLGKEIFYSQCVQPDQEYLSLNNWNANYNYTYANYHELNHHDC
# In short: as §1
# [14] = target: ELF4 (Homo sapiens, UniProt Q99607 1-663); details: protein: recombinant; tags: N-terminal GST; dsDNA, one strand shown
# In short: as §1
# [15] = target: T9, ELK4 (Homo sapiens, UniProt P28324-2 1-405); details: protein: recombinant; tags: N-terminal GST; dsDNA, one strand shown
# T9 sequence: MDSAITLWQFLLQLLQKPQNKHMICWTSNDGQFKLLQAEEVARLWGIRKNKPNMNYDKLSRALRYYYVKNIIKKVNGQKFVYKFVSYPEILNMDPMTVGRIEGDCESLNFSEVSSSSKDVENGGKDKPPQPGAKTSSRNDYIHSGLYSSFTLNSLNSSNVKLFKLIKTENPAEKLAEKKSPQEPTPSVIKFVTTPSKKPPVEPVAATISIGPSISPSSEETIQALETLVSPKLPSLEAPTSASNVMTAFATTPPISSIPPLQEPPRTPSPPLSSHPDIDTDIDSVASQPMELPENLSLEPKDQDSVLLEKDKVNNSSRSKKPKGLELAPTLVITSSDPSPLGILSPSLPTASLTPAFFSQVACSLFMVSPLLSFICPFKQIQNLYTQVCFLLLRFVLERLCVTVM
# In short: as §1
# [16] = target: T10, ETV2 (Homo sapiens, UniProt O00321 1-342); details: protein: recombinant; tags: N-terminal GST; dsDNA, one strand shown
# T10 sequence: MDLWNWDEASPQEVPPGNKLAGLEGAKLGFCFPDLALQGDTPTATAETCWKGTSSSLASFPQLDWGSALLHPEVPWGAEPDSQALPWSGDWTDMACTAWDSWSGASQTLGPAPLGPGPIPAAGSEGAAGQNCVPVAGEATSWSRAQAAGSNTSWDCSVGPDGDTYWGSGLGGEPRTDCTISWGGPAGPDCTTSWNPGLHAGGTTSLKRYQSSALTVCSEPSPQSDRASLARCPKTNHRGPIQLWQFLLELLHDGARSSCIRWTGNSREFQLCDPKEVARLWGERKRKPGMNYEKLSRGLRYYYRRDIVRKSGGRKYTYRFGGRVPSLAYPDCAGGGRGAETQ
# In short: as §1
# [17] = target: T11, ELF3 (Homo sapiens, UniProt P78545 1-371); details: protein: recombinant; tags: N-terminal GST; dsDNA, one strand shown
# T11 sequence: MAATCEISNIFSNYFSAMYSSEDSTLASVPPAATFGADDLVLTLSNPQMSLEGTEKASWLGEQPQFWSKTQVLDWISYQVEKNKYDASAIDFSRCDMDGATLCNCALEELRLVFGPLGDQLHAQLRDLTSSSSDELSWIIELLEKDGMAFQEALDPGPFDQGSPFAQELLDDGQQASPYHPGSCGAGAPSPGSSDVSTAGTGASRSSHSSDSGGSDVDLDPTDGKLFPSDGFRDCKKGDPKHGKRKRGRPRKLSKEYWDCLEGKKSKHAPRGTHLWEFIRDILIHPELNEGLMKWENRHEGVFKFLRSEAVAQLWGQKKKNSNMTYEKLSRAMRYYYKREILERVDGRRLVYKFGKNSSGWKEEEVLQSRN
# In short: as §1
# [18] = target: CRX (Homo sapiens, UniProt O43186 1-299); details: protein: recombinant; tags: N-terminal GST; dsDNA, one strand shown
# In short: as §1
# [19] = target: ETV1 (Homo sapiens, UniProt P50549 1-477); details: protein: recombinant; tags: N-terminal GST; dsDNA, one strand shown
# In short: as §1
# Sequence of ETV1 (P50549 whole entry): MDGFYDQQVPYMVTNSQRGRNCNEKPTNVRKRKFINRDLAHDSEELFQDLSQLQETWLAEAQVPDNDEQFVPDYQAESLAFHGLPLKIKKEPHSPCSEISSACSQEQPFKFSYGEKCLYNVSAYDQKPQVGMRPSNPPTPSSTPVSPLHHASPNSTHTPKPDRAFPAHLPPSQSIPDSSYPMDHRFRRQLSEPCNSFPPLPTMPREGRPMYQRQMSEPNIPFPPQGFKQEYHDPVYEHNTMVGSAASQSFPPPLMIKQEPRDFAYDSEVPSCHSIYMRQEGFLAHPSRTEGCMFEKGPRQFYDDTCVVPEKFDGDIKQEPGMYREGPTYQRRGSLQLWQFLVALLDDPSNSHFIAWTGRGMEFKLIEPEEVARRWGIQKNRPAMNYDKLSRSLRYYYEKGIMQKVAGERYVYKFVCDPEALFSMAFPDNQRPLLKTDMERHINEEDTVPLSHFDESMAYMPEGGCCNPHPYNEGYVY
# Sequence of SPIB (Q01892 whole entry): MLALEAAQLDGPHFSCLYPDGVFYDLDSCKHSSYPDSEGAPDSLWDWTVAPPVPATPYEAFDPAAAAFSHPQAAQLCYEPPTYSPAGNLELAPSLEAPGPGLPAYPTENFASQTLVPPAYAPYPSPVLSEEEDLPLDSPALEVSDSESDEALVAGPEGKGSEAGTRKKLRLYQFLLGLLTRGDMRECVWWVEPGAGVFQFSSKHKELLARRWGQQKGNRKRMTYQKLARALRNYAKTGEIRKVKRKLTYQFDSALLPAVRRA
# Sequence of HSF1 (Q00613 whole entry): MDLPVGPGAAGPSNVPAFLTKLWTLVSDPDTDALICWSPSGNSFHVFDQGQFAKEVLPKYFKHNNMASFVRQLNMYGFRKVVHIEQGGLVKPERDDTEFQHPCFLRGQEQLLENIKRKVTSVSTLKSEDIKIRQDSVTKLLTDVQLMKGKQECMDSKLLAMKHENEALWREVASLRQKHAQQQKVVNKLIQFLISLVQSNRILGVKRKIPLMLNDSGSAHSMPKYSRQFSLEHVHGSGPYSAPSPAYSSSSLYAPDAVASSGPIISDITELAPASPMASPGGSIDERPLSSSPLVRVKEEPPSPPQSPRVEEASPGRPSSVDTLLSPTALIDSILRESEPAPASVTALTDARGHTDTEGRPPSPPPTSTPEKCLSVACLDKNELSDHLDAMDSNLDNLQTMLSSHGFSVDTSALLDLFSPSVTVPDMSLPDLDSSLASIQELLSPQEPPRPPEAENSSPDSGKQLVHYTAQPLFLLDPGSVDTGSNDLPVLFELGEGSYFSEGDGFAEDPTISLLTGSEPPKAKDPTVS
# Sequence of ELF4 (Q99607 whole entry): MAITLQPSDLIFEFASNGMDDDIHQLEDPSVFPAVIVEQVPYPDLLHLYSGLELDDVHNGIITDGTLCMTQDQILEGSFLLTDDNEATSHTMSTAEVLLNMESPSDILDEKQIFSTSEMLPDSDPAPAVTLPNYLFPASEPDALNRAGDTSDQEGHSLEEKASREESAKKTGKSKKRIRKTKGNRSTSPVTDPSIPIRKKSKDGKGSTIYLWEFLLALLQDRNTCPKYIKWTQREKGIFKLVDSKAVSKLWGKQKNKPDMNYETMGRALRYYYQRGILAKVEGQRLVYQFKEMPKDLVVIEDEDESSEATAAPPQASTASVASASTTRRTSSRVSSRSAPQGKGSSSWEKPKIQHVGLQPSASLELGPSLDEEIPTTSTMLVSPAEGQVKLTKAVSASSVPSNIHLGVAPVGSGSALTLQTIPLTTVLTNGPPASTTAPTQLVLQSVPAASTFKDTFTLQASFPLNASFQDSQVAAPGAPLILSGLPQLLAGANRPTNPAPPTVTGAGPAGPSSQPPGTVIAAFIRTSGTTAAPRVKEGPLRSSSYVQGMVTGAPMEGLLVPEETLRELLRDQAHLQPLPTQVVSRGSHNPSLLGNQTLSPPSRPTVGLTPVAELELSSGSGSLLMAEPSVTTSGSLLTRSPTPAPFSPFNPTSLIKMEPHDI
# Sequence of ELF1 (P32519 whole entry): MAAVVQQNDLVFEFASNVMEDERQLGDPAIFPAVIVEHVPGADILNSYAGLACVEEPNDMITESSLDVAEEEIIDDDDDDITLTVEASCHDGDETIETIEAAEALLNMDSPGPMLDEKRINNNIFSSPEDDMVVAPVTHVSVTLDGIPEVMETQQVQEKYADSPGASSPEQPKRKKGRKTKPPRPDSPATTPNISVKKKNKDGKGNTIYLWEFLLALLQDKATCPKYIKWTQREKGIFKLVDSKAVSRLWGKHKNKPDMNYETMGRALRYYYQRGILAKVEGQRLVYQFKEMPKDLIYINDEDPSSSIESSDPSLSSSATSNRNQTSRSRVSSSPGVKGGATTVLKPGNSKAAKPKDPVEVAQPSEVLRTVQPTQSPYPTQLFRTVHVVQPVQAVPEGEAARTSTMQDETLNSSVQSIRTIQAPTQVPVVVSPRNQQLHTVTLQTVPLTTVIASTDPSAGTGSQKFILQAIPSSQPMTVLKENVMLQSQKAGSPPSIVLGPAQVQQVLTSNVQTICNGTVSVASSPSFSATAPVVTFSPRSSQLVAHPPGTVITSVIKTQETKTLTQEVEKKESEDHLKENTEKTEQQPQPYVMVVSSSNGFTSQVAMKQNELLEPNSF
# Sequence of CRX (O43186 whole entry): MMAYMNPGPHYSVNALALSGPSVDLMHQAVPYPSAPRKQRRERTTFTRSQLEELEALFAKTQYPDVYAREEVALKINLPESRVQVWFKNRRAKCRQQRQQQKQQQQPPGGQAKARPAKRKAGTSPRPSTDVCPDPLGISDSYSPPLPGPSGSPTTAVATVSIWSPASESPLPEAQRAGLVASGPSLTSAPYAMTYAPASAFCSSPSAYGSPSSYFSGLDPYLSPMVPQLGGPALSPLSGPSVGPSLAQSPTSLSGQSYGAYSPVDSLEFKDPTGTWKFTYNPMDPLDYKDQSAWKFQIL
# Sequence of ETV5 (P41161 whole entry): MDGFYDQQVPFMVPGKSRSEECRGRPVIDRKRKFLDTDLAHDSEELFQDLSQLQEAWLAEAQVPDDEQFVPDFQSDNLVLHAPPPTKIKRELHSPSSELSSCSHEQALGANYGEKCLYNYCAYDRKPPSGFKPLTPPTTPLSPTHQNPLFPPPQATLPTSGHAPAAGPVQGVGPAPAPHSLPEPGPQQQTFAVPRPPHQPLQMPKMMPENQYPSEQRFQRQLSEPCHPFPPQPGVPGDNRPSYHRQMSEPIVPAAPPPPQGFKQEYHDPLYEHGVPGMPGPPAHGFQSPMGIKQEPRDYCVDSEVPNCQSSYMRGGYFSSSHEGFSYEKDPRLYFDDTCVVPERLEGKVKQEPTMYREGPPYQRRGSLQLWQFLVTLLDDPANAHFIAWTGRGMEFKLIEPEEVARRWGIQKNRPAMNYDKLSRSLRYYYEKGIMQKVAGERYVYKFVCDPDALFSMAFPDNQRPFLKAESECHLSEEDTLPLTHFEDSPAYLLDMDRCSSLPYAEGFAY
sequence,measurement,setting,value
TCCTAG,binding signal,[1],"1.23 fold enrichment (6-mer frequency, TF over GST control)"
same,binding signal,[2],"1.11 fold enrichment (6-mer frequency, TF over GST control)"
same,binding signal,[3],"1.24 fold enrichment (6-mer frequency, TF over GST control)"
same,binding signal,[4],"1.17 fold enrichment (6-mer frequency, TF over GST control)"
same,binding signal,[5],"1.31 fold enrichment (6-mer frequency, TF over GST control)"
same,binding signal,[6],"1.22 fold enrichment (6-mer frequency, TF over GST control)"
same,binding signal,[7],"1.12 fold enrichment (6-mer frequency, TF over GST control)"
same,binding signal,[8],"1.41 fold enrichment (6-mer frequency, TF over GST control)"
same,binding signal,[9],"1.2 fold enrichment (6-mer frequency, TF over GST control)"
same,binding signal,[10],"1.19 fold enrichment (6-mer frequency, TF over GST control)"
same,binding signal,[11],"1.33 fold enrichment (6-mer frequency, TF over GST control)"
same,binding signal,[12],"1.45 fold enrichment (6-mer frequency, TF over GST control)"
same,binding signal,[13],"1.2 fold enrichment (6-mer frequency, TF over GST control)"
same,binding signal,[14],"1.29 fold enrichment (6-mer frequency, TF over GST control)"
same,binding signal,[15],"1.24 fold enrichment (6-mer frequency, TF over GST control)"
same,binding signal,[16],"1.23 fold enrichment (6-mer frequency, TF over GST control)"
same,binding signal,[17],"1.2 fold enrichment (6-mer frequency, TF over GST control)"
same,binding signal,[18],"1.29 fold enrichment (6-mer frequency, TF over GST control)"
same,binding signal,[19],"1.41 fold enrichment (6-mer frequency, TF over GST control)"
